Measurements taken from PubChem BioAssay (NCI).
This is part of a sample that, as a whole, favours compounds with a hit. Of some 79,000 tested, about 15% had one in any assay. Calls of active or inactive are those of the source. Rule as the data show it: active = growth inhibition above about 70%; inactive = the rest.

What was measured:
[1] = NCI Yeast Anticancer Drug Screen. Data for the rad50 strain (AID 155);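 also: 0% = growth of vehicle-only cultures of the same strain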; details: S. cerevisiae rad50 strain growth inhibition; at 50.0 µM; hits give high values
Method in brief: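 Compounds were tested on a yeast strain with an engineered DNA damage repair alteration; the reported value is growth inhibition normalised to vehicle treatment.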

[2] = NCI Yeast Anticancer Drug Screen. Data for the mec2-1 strain (AID 157); details: S. cerevisiae mec2-1 strain, at 50.0 µM, hits give high values
Method in brief: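 Cells of the genetically defined mec2-1 yeast strain are incubated with test compound. Inhibition of growth is calculated against vehicle-treated controls.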

[3] = NCI Yeast Anticancer Drug Screen. Data for the sgs1 mgt1 strain (AID 161);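 also: 0% = growth of cultures given vehicle only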; details: S. cerevisiae sgs1 mgt1 strain, at 50.0 µM, hits give high values
Method in brief: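 Mutant yeast exposed to compound; growth scored against vehicle-only wells.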

[4] = NCI Yeast Anticancer Drug Screen. Data for the cln2 rad14 strain (AID 165);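 also: 0% = growth equal to vehicle treated cultures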; details: S. cerevisiae cln2 rad14 strain, at 50.0 µM, hits give high values
Method in brief: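 The screen exposed genetically defined yeast (cln2 rad14) to test compounds and scored growth inhibition relative to vehicle-treated controls.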

[5] = NCI Yeast Anticancer Drug Screen. Data for the bub3 strain (AID 167); details: S. cerevisiae bub3 mutant strain, at 50.0 µM, hits give high values
Method in brief: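 Growth of a checkpoint-deficient yeast mutant is measured after compound exposure. Values represent inhibition relative to vehicle.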

[6] = NCI Yeast Anticancer Drug Screen. Data for the mlh1 rad18 strain (AID 175); details: S. cerevisiae mlh1 rad18 strain growth inhibition; at 50.0 µM; hits give high values
Method in brief: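 Compound-treated yeast growth, normalised to vehicle controls. Strain bears defined DNA repair mutations.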

Measured: growth inhibition

CN(C)C(=O)/C=C/C(=O)O (tested in a mixture with another compound)
inactive: [1] -1.25% | [2] -10.3% | [3] 6.9% | [4] 7.65% | [5] 16.8% | [6] -20.8%

O=[N+]([O-])/C(C(Cl)=C(Cl)Cl)=C(/Cl)Sc1ccccc1
active: [1] 91.8% | [2] 92.1% | [3] 85.7% | [4] 89.8% | [5] 89.1% | [6] 91.4%

O=c1[nH]c2ccccc2c(O)c1-c1ccccc1
inactive: [1] 6.95% | [2] 0.8% | [3] -17% | [4] -8.6% | [5] -22.5% | [6] 0.65%

CCC(c1ccc(N(C)C)cc1)c1ccc(N(C)C)cc1
inactive: [1] 3.8% | [2] -48.9% | [3] 1.6% | [4] 8.35% | [5] 0.05% | [6] 4.2%

O=C(NCc1cccnc1)C1COc2cc(-c3cc(=O)c4ccccc4o3)ccc2O1 (stereo unspecified)
inactive: [1] -9.55% | [2] -18.9% | [3] -23.9% | [4] -5.25% | [5] -6.95% | [6] -49%

O=C(c1ccc(Br)cc1)C1SC2(C(=O)c3ccc(Br)cc3)SC(C(=O)c3ccc(Br)cc3)C(C(=O)c3ccc(Br)cc3)SC2(C(=O)c2ccc(Br)cc2)SC1C(=O)c1ccc(Br)cc1 (stereo unspecified)
inactive: [1] -8.8% | [2] 3.75% | [3] -17.4% | [4] -11.9% | [5] -2.95% | [6] -24.4%

C=CC1CNCCC1CCC(=O)c1ccnc2ccc(OC)cc12 (stereo unspecified)
inactive: [1] 7.75% | [2] -9.6% | [3] -1.2% | [4] 5.85% | [5] 1.15% | [6] 4.4%

CCOC(=O)c1c(C(=O)OC)nc2n1-c1ccccc1OC2
inactive: [1] -16.2% | [2] -36.1% | [3] -14.4% | [4] -17.8% | [5] -17.4% | [6] -0.7%

CC1(O)CC2C(CC1SCCO)C2(C)C (stereo unspecified)
inactive: [1] -30.4% | [2] -10.8% | [3] -42.1% | [4] -11.1% | [5] -56% | [6] -30.5%

CC(=O)N/N=C(\N)c1nc2c(n3nc(C)nc13)CCCC2
inactive: [1] -17.6% | [2] -19% | [3] -1.2% | [4] -18.4% | [5] -5.05% | [6] 5.5%

Cc1ccc(NC(=O)CCCC(=O)C(C#N)c2ccccc2Cl)cc1C (stereo unspecified)
inactive: [1] 0.15% | [2] -0.95% | [3] -5.75% | [4] -22.5% | [5] -10.1% | [6] -5.1%

Cc1cccc(-c2c3ccccc3cc3c2ccc2ccccc23)c1
inactive: [1] 11.9% | [2] -5.35% | [3] -3.55% | [4] -13.8% | [5] 8.7% | [6] -2.65%

CC(C)(C)OC(=O)NNC(=O)c1ccc([N+](=O)[O-])cc1
inactive: [1] 17.2% | [2] -9.8% | [3] -2.5% | [4] 30.6% | [5] 3.75% | [6] 5.8%

CCCCCc1ccc(C)cc1OC(C)=O
inactive: [1] 14.1% | [2] -1.4% | [3] 8.85% | [4] -14.1% | [5] -2.75% | [6] 0.5%

CSC1(C)C(=O)Nc2ccccc21 (stereo unspecified)
inactive: [1] -4.15% | [2] -9.65% | [3] -0.35% | [4] -20.8% | [5] -36.3% | [6] 3.6%

O=C1/C(=C/c2ccccc2)CCc2ccc([N+](=O)[O-])cc21
inactive: [1] -2.9% | [2] -1.85% | [3] 8.25% | [4] 4.1% | [5] 0.95% | [6] -26.4%

CCOc1cc2ccc3c4cc(OC)c(OC)cc4cnc3c2cc1OCC
inactive: [1] -16.9% | [2] -17.4% | [3] -12.7% | [4] -0.4% | [5] -9.4% | [6] -18.9%

CC(CCC(=O)CS(C)=O)C1CCC2C3CCC4CCCCC4(C)C3CCC12C (stereo unspecified)
inactive: [1] 34.1% | [2] -20.4% | [3] 25.8% | [4] 11.6% | [5] -4% | [6] 0.95%

Cc1cccc(Cl)c1N=Nc1c(C)nc(N)nc1-c1ccccc1
inactive: [1] 7.1% | [2] 15.8% | [3] 5.8% | [4] -11.5% | [5] 1.1% | [6] 7.8%

CCOC(=O)NC(Nc1ccc(C(=O)OCC)cc1)(C(F)(F)F)C(F)(F)F
inactive: [1] 0.25% | [2] 3.25% | [3] -15.2% | [4] -16% | [5] -13.2% | [6] 0.55%

COc1ccc(NC(=O)N(C)C)cc1OC
inactive: [1] 14.8% | [2] -5.25% | [3] -4.2% | [4] -25.6% | [5] 4.4% | [6] 15.8%

Cc1nc(C(N)=S)sc1C(=O)CC(=O)C(=O)Nc1c(C(C)C)cccc1C(C)C
inactive: [1] -28.1% | [2] -41.6% | [3] -31.8% | [4] -24.9% | [5] -8.55% | [6] -22.1%

CS(=O)(=O)c1ccc2c(c1)-c1ccc([N+](=O)[O-])cc1C2=O
inactive: [1] 12.7% | [2] 8.8% | [3] 6.3% | [4] 1.65% | [5] -4% | [6] -0.9%

N#CC(CCc1nc(N)nc(N)n1)(CCc1nc(N)nc(N)n1)c1ccccc1
inactive: [1] -6.7% | [2] -19.1% | [3] 1.9% | [4] -45.7% | [5] -1.2% | [6] -14.9%

O=C(O)CCC1CCc2cccc(O)c2C1=O (stereo unspecified)
inactive: [1] 8.4% | [2] 3.3% | [3] 2.25% | [4] 15.6% | [5] 6.5% | [6] -3.45%

CC=NC(C)(C)C
inactive: [1] -7.25% | [2] -9.15% | [3] -12.3% | [4] -11.8% | [5] 3.3% | [6] -18.9%

C(=Nc1ccccc1-c1ccccc1N=Cc1ccccc1)c1ccccc1
inactive: [1] 7.6% | [2] 7.3% | [3] -1.25% | [4] 7.2% | [5] -7.75% | [6] -17.9%

CC(=O)OCC(=O)[C@@]1(O)CC[C@H]2[C@@H]3C[C@H](Cl)C4=CC(=O)C=C[C@]4(C)[C@H]3C(=O)C[C@@]21C
inactive: [1] 15.4% | [2] 3% | [3] 47.5% | [4] 49.5% | [5] -7.75% | [6] 39.5%

O=C(CC(O)(C(F)(F)F)C(F)(F)F)c1ccc(Br)cc1
inactive: [1] 4.35% | [2] 19.6% | [3] 5.45% | [4] -8.25% | [5] 14.1% | [6] 49.4%

Cc1ccc(C2=Nn3c(nc4sc(C)c(C)c4c3=O)SC2)cc1
inactive: [1] -27.9% | [2] -3.25% | [3] -23.1% | [4] 6.15% | [5] -22.1% | [6] -10.6%

CC(C)COC1=CC(=O)c2ccccc2C1=O
inactive: [1] 16.4% | [2] 17.4% | [3] 18.6% | [4] -1.05% | [5] 35% | [6] -7%

COC1=CC(=O)C2CC=C(C)CC2(C)C1=O (stereo unspecified)
inactive: [1] -7.9% | [2] -12.4% | [3] -16.6% | [4] 18% | [5] -0.05% | [6] -3.8%

O=S1(=O)CC(N2CCCCC2)C1
inactive: [1] -3.95% | [2] 2.05% | [3] 17.3% | [4] -40.9% | [5] -3% | [6] -13.3%

COc1ccc(CNc2ccccc2)cc1
inactive: [1] -2% | [2] 11.8% | [3] 3.65% | [4] 10.6% | [5] -4.05% | [6] -9.4%

CCOC(=O)c1cc(C)[nH]n1
inactive: [1] -37.9% | [2] -26.1% | [3] -6.75% | [4] -11.7% | [5] -26.9% | [6] 2.15%

CC(C)OC1(c2ccccc2)OC(c2ccccc2)=CC1=O (stereo unspecified)
inactive: [1] 5.35% | [2] -17.1% | [3] -12.1% | [4] -7.4% | [5] 14.1% | [6] -0.8%

CC(=O)OCC1OC(OC(C)=O)C(NC(=S)N(C)N=O)C(OC(C)=O)C1OC(C)=O (stereo unspecified)
inactive: [1] 0.65% | [2] -8.4% | [3] -16.9% | [4] 12.4% | [5] -19.3% | [6] -40.3%

Nc1ncnc(N)c1NC(=O)c1ccc(CCc2ccccc2)c(Cl)c1
inactive: [1] -3.9% | [2] 37.1% | [3] 21.6% | [4] -14.2% | [5] 4.1% | [6] -4.35%

CCCNC(=S)N=Nc1c(O)[nH]c2ccccc12
inactive: [1] -46.2% | [2] -55.8% | [3] -25.1% | [4] -31.5% | [5] -22.2% | [6] -11.2%

COc1nc(NC2OCC(O)C(O)C2O)c(C(C)=O)c(=O)n1C (stereo unspecified)
inactive: [1] 3.5% | [2] -2.65% | [3] 7.05% | [4] -0.25% | [5] -19.4% | [6] -0.7%

O=C1OC(=O)c2c(Cl)c(Cl)c(Cl)c(Cl)c21
inactive: [1] 8.55% | [2] -0.15% | [3] 23.9% | [4] -34.9% | [5] -6.25% | [6] 2.5%
